Experimental data taken from article PMC4336329 (PLoS ONE, 2015).
About 14,000 (4.5%) of roughly 310,000 compounds showed an effect of 50% or more. The effect is printed as a negative number. The list comes from a sample in which strong results are over-represented; it also holds similar structures and randomly drawn compounds.

Target: human ether-à-go-go-related gene (hERG) potassium channel (human, UniProt Q12809)
Assay: primary screen, population patch clamp on CHO cells stably expressing hERG; higher = less effect of the substance
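Further: peak tail current of the secondary pulse compared with the same well before compound.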

Sequence of human ether-à-go-go-related gene (hERG) potassium channel (Q12809 whole entry, looked up): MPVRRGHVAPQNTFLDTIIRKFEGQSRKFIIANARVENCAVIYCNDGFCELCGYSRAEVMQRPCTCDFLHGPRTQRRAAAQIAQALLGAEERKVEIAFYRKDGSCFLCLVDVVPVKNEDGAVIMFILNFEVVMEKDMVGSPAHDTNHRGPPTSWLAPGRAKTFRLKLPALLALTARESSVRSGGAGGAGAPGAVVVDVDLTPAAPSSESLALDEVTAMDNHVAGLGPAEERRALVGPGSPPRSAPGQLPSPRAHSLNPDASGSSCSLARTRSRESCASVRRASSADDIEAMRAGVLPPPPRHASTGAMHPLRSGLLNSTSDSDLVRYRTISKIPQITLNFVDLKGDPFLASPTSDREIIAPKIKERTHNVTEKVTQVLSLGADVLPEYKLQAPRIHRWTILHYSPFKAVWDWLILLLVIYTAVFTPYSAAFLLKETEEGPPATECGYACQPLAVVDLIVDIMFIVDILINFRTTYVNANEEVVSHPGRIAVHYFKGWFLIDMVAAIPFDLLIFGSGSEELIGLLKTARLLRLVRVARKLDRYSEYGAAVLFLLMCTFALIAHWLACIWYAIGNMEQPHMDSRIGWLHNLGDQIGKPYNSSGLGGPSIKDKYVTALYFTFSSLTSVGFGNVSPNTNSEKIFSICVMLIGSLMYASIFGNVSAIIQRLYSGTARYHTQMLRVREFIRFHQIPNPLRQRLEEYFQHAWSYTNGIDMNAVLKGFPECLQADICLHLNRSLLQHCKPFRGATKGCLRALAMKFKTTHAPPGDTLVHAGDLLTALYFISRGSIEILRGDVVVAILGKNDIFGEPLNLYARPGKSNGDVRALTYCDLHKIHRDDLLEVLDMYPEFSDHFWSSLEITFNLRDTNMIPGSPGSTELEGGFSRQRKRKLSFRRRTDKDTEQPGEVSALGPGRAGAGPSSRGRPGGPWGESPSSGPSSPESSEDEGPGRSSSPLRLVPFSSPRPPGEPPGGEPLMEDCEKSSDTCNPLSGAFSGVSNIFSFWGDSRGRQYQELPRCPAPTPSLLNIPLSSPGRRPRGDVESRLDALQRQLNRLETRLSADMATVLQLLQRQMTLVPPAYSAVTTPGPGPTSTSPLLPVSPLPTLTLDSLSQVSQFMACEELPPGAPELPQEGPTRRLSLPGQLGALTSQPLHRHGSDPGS

| Compound | hERG current change (%, negative = inhibition) at 10uM |
| --- | --- |
| c1cc2c(cc1Oc1nc(N3CCOCC3)nc(N3CCOCC3)n1)OCO2 | 3.77% |
| Cc1nnc(C)n1/N=C/c1cc(Br)ccc1O | 9.86% |
| O=c1c(Cc2c(F)cccc2Cl)c(O)ccn1Cc1ccc(F)cc1 | -0.211% |
| Cc1c(N2C(=O)/C(=C\c3ccccc3O)SC2=S)c(=O)n(-c2ccccc2)n1C | 30.5% |
| S=c1[nH]nc(COc2cccc(Cl)c2)n1Cc1ccccc1 | 34.4% |
| Cc1ccc(-c2nc(CS(=O)CC(=O)NCCCN3CCN(Cc4ccccc4)CC3)c(C)o2)cc1 (stereo not shown) | -38.2% |
| Cc1cccc(NC(=O)CN(C)S(=O)(=O)c2ccc(-c3ccc(=O)[nH]n3)s2)c1C | -19.9% |
| O=C(O)c1ccc(/C=N/NC(=O)c2ccc3c(c2)OCCO3)cc1 | 16.1% |
| Cc1ccc(OCCCC(=O)Nc2ccc(S(=O)(=O)N3CCOCC3)cc2)cc1 | -25.7% |
| COc1ccccc1N1CCN(C2CCN(C(=O)c3cccc(F)c3)CC2)CC1.O=C(O)C(=O)O | -33.1% |
| CCOC(=O)c1cc(-c2ccccc2C)n(CC2CC(c3cccc([N+](=O)[O-])c3)=NO2)n1 (stereo not shown) | 0.113% |
| O=C(CN1CCOc2ccccc21)NCc1ccco1 | 2.93% |
| CCN(C(=O)CSc1nc2nc(C)cc(C)n2n1)C1CCS(=O)(=O)C1 (stereo not shown) | 20.5% |
| N=c1c(C(=O)NCc2ccccc2)cc2c(=O)n3ccccc3nc2n1CCCN1CCOCC1 | -78.6% |
| CCCCN1CC(=O)N2[C@H]3c4ccccc4OC[C@@H]3[C@H](c3ccccc3)[C@]2(C)C1=O | -19.9% |
| OC(CN1C2=NCCN2c2ccccc21)c1ccc(Br)cc1 (stereo not shown) | -71% |
| CCN1CCN(Cc2cc(=O)oc3cc4c(cc23)CCC4)CC1 | -29.7% |
| O=C(NC1CCCCC1)C12CC3CC(C1)CC(n1cncn1)(C3)C2 | 0.934% |
| C/C(=N\NC(=O)C(O)c1ccccc1)c1ccc(Br)s1 (stereo not shown) | 1.82% |
| CCOC(=O)C1(CCc2ccccc2)CCN(C(=O)c2cc(C)nc(C)n2)CC1 | -11% |
| CCc1cc(=O)oc2cc(OC(C)C(=O)NCCCn3ccnc3)ccc12 (stereo not shown) | 9.41% |
| O=C(CCC(=O)N1CCOc2ccc(Cl)cc21)NCCCN1CCN(Cc2ccccc2)CC1 | -73.2% |

| Compound | hERG current change (%, negative = inhibition) at 10uM |
| --- | --- |
| Cc1ccc2nc(N(CCCN(C)C)C(=O)CS(=O)(=O)c3ccccc3)sc2c1.Cl | -22.7% |
| Cc1nn(Cc2ccccc2)c(C)c1/C=N/NC(=O)c1ccncc1 | -46.4% |
| O=C(O)CCN=CC1=C(O)CC(c2ccccc2)CC1=O (stereo not shown) | 3.13% |
| CC(C)(C)c1ccc(NC(=O)COc2ccc(-n3ccnc3)cc2)cc1 | -56.5% |
| O=C1/C(=C/N(C(=O)c2ccco2)c2ccc(Br)cc2)Sc2ccccc21 | -7.76% |
| COC(=O)C(C)N(c1ccc(C)cc1)S(=O)(=O)c1c(C)[nH]c(=O)[nH]c1=O (stereo not shown) | 1.72% |
| O=C1CN(C(=O)COc2ccc([N+](=O)[O-])cc2Cl)c2ccccc2N1 | -61.2% |
| COc1ccccc1N1CCN(CCCCN2C(=O)C3CCCCN3C2=O)CC1 (stereo not shown) | -12.8% |
| O=C(CSc1ccc2nnc(-c3cccnc3)n2n1)N1CCOCC1 | -25% |
| CCOC(=O)N1C2=NC(C(=O)OC)=C(C(=O)OC)[C@@H]3N(C)c4ccc(OC)cc4[C@]23C[C@H]1C(=O)OC | 6.52% |
| CC(C)(CNC(=O)c1ccc(-c2cccc(C(F)(F)F)c2)o1)N1CCOCC1 | -76.3% |
| O=C(O)c1ccc2c(c1Sc1ccccc1)C(=O)c1ccccc1C2=O | -4.82% |
| CC1CCN(S(=O)(=O)c2ccc3c(c2)N(CC(=O)NCCN2C(C)CCCC2C)C(=O)CS3)CC1 (stereo not shown) | -52.7% |
| CSc1nc([O-])cc(=O)n1-c1ccc(F)cc1.[K+] | 2.86% |
| CC1(C)CC(=O)C2=C(C1)NC(=O)NC2c1ccccc1Cl (stereo not shown) | 16.3% |
| CCN(CC)CCn1c(NC(=O)c2ccc(C(F)(F)F)cc2)nc2ccccc21 | -25.7% |
| Cc1ccc(NC(=O)c2cc(S(=O)(=O)N3CCCCC3)ccc2N2CCOCC2)cc1F | -13.9% |
| COc1ccc(C(=O)N2CCN(C(=O)c3ccc(-c4ccccc4)cc3)CC2)cc1OC | -43.6% |
| Cn1c(SCC(=O)Nc2ccccc2F)nnc1-c1cccs1 | -24.2% |
| O=C(CCN1C(=O)C2C3CCC(C3)C2C1=O)OCC(=O)c1ccc(Br)cc1 (stereo not shown) | -30.2% |
| CCc1ccc(NC(=O)CSc2nc3ccccc3c(=O)n2CCCC(=O)N2CCCC2)cc1 | -27.9% |
| O=C(CNS(=O)(=O)c1ccccc1)NCC(=O)OCc1ccc(Cl)cc1 | 13.7% |

| Compound | hERG current change (%, negative = inhibition) at 10uM |
| --- | --- |
| CCOC(=O)C1(Cc2cccc(OC)c2)CCCN(C(=O)c2cc(C)oc2C)C1 (stereo not shown) | -6.37% |
| CCn1c(CNc2ccc(F)cc2)nnc1SCCN1CCCCC1 | -12.1% |
| O=c1[nH]nc(Sc2ncnc3sccc23)n1CCc1ccccc1 | -18.3% |
| O=C(NCC1CCCN(C2Cc3ccccc3C2)C1)c1cccs1 (stereo not shown) | -40.7% |
| O=C(OCC(=O)c1ccc([N+](=O)[O-])cc1)/C(=C\c1ccc(Cl)cc1)NC(=O)c1ccccc1 | -64.4% |
| CCn1c(C)[n+](CC)c2ccc(C(=O)N(C)c3ccccc3)cc21.[I-] | 37.4% |
| CN1CCN(c2ccc(NC(=S)NC(=O)c3cccc4c(Br)cccc34)cc2)CC1 | 16.2% |
| CCn1c(CCNC(=O)c2ccc(C)cc2)nnc1SCc1ccc(Cl)c(Cl)c1 | -45.7% |
| CCCN1CCN(CC(O)COC(c2ccc(OC)cc2)c2ccc(OC)cc2)CC1.O=C(O)C(=O)O (stereo not shown) | -30.2% |
| COc1ccccc1CCNC(=O)C(C)n1nc(C)c2c(C)n(-c3ccccc3)nc2c1=O (stereo not shown) | -12.3% |
| COC(=O)c1ccc(OC)c(CSc2nnc(-c3ccc(C(C)(C)C)cc3)o2)c1 | 9.83% |
| C=CCn1c(=O)n(C(=O)OCC)c2cc(Br)ccc21 | -50.2% |
| Cc1ccc(S(=O)(=O)N(CC(=O)NCc2ccncc2)Cc2ccc(F)cc2)cc1 | -79.2% |
| COC(=O)/C(=C/c1c[nH]c2ccccc12)NC(C)=O | 6.31% |
| CN(C)c1nc(NCc2ccccc2)nc(N/N=C/c2ccc(Br)cc2)n1 | 13.3% |
| CCOc1ccc(CCNc2ccc3nnc(-c4ccccc4)n3n2)cc1OCC | 1.95% |
| COc1cc(NC(=O)c2c3c(nc4ccccc24)CCC3)cc(OC)c1 | 11.3% |
| C=CCN1C2CCCC1CC(NC(=O)Nc1cccc(C(C)=O)c1)C2 (stereo not shown) | 5.52% |
| Cn1nc(C(F)(F)F)c(-c2ccc(Br)cc2)c1NC(=O)c1ccco1 | -63.5% |
| CCC(=O)Oc1ccc(-c2cnc3ccccc3n2)cc1 | 13.5% |
| COc1ccc(/C(N)=N/OC(=O)c2ccc(C)c([N+](=O)[O-])c2)cc1OC | 10.1% |
| Nc1nc2n(n1)C(c1cccs1)CC(c1ccc(Br)cc1)N2 (stereo not shown) | -57.5% |

| Compound | hERG current change (%, negative = inhibition) at 10uM |
| --- | --- |
| C/C(=N\NC(=O)C1CC1c1ccccc1)c1ccc(C)s1 (stereo not shown) | -6.02% |
| C[n+]1cc(-c2ccccc2)n2c1CCCCC2.[I-] | 4.03% |
| Cc1nn(CCCC(=O)N2CCc3ccccc3C2)c(=O)c2cc3sccc3n12 | -75.5% |
| CCOC(=O)c1ccc(NC(=S)N(CCCN2CCCCCC2)Cc2ccco2)cc1 | -73.7% |
| COc1cccc(CN2CCN(CCc3ccccc3)C(CCO)C2)c1OC (stereo not shown) | -34.8% |
| Cc1cc(C(=O)Nc2cccc3ccccc23)c(C)o1 | 4.69% |
| Cc1ccc(S(=O)(=O)NCC(=O)N(c2ccccc2)C(C(=O)NCc2ccccc2)c2ccco2)cc1 (stereo not shown) | -6.04% |
| Cc1nnc(NC(=O)c2ccc(S(=O)(=O)N3CC(C)CC(C)C3)cc2)o1 (stereo not shown) | 5.33% |
| O=C1OC(c2ccc(Br)cc2)=N/C1=C\N1CCCCC1 | 22% |
| CC(=O)N1CCCc2cc(S(=O)(=O)N3CCCC(C(=O)Nc4ccccc4C)C3)ccc21 (stereo not shown) | 10.9% |
| COc1cc(C(=O)OC(C)CN2CCCC2)cc(OC)c1OC.Cl (stereo not shown) | -12.2% |
| Cc1sc(NC(=O)c2ccco2)c(C(c2cccnc2)N2CCN(c3ccc(F)cc3)CC2)c1C (stereo not shown) | 1.92% |
| O=C(CN1CCN(S(=O)(=O)c2ccc(Br)cc2)CC1)Nc1ccccc1C(=O)c1ccccc1 | 1.26% |
| CC1(C)CC(=O)C2=C(C1)NC(=O)NC2c1ccccc1 (stereo not shown) | 21.7% |
| O=C(CCCc1c[nH]c2ccccc12)N[C@@H](Cc1c[nH]c2ccccc12)C(=O)O | 18.9% |
| O=C(c1ccc(Cl)cc1)N1CCN(C(=O)c2ccco2)CC1 | -21% |
| CCCCn1c(SCC(=O)Nc2ccc(NC(C)=O)cc2)nc2ccccc2c1=O | -2.55% |
| CC(=O)Nc1ccc(OCC(O)CN2CCN(c3ccccc3Cl)CC2)cc1 (stereo not shown) | -50.2% |
| CCCCn1c(SCC(=O)Nc2cc(C)on2)nnc1-c1cccs1 | -48.3% |
| Cn1c(O)c(C=Nc2ccccc2Sc2ccccc2)c(=O)n(C)c1=O | 16.4% |
| O=C(CCN1CCCCO1)N1CCCC(Nc2cccc(F)c2)C1 (stereo not shown) | 14% |
| CN(c1ccc(O)cc1)S(=O)(=O)c1ccc2ccccc2c1 | -12.8% |
